The source of these data is PubChem BioAssay (Tox21).

Inconclusive results are not listed. Some structures have more than one record in an assay (separate samples or runs), and their calls can disagree. Calls of active or inactive are those of the source. Unless noted, calls follow the shape of the dose curve; as a rule, active = well fitted curve in the direction sought with a large enough effect in the repeat runs; inconclusive = weak or mixed curves; inactive = no such curve, though single readings can be large; an effect the other way counts as inactive or inconclusive.

The nature of experiment [1]: qHTS assay to identify small molecule antagonists of the vitamin D receptor (VDR) signaling pathway - cell viability counter screen (AID 743225). Also: % is scaled to controls: 0 for no effect and ±100 for the full control effect; nearly all actives have a fitted effect of over 50% in size. The gist of the method:
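Cells (VDR-UAS-bla HEK 293T) are plated, rested 4 h at 37C, dosed with compound and 3 nM final 1-alpha,25-dihydroxy vitamin D3, and incubated 16 h. Viability is taken from CellTiter-Glo luminescence in the reporter wells.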

Experiment [2] in a line: qHTS assay to identify small molecule agonists of the NFkB signaling pathway (AID 1159509; active = well fitted curve in the direction sought with a large enough effect in the signal ratio in the repeat runs, not every such curve was filed as active; the % refers to the signal ratio; also: series mostly up to about 61 µM; % is scaled to controls: 0 for no effect and ±100 for the full control effect). In a few lines:
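Readout: FRET fluorescence, 405 nm excitation, 460/530 nm emission; beta-lactamase expression disrupts FRET. Cells: ME-180 stably carrying NF-kB-driven bla reporter. Compound exposure 5 hr, 37 C, 5% CO2.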

Experiment [3] in a line: qHTS assay to identify small molecule agonists of the endoplasmic reticulum stress response signaling pathway (AID 1159516; active = well fitted activation curve with a large enough effect in the signal ratio in the repeat runs, not every such curve was filed as active; the % refers to the signal ratio; also: % is scaled to controls: 0 for no effect and ±100 for the full control effect). In a few lines:
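Beta-lactamase expression from the ER stress response element in HeLa reporter cells is quantified with the LiveBLAzer B/G FRET substrate, read at 405 nm excitation after 2 hr at room temperature, following 5 hr compound treatment at 37 C.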

Experiment [4] can be described thus: qHTS assay to identify small molecule agonists of the endoplasmic reticulum stress response signaling pathway - cell viability counter screen (AID 1159517; calls by dose curve; also: nearly all actives have a fitted effect of over 50% in size; also: potency is read from the fitted curve at half-maximal effect). The gist of the method: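 Steps: seed 1,500 ESRE-bla HeLa cells per well; incubate overnight at 37 C, 5% CO2; add compounds in DMSO for 5 hr; run FRET substrate 2 hr RT; add CellTiter-Glo, wait 30 min, read luminescence.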

Experiment [5] can be described thus: qHTS assay to identify small molecule antagonists of the retinoid-related orphan receptor gamma (ROR-gamma) signaling pathway - cell viability counter screen (AID 1159520). Also: % is scaled to controls: 0 for no effect and ±100 for the full control effect; nearly all actives have a fitted effect of over 50% in size. In a few lines:
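Tet-on ROR gamma CHO cells were given compounds for 2 hr, then doxycycline hyclate at 1 uM final, and incubated 16 hr at 37 C. Viability was measured as ATP content by CellTiter-Glo luminescence.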

For experiment [6], the target named is Nuclear receptor ROR-gamma (Homo sapiens) (UniProt P51449). As to the kind of experiment: qHTS assay to identify small molecule antagonists of the retinoid-related orphan receptor gamma (ROR-gamma) signaling pathway (AID 1159521; also: nearly all actives have a fitted effect of over 50% in size; also: potency is read from the fitted curve at half-maximal effect). In a few lines: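 RORγ antagonism is scored from reduced reporter luminescence in Tet-on CHO cells. Induction used 1 uM final doxycycline hyclate for 16 h at 37 C, following a 2 h compound exposure.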

Experiment [7] is described as follows: qHTS assay to identify small molecule agonists of the AP-1 signaling pathway - cell viability counter screen (AID 1159525; calls by dose curve; also: nearly all actives have a fitted effect of over 55% in size). In a few lines:
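Same-well cytotoxicity counter screen of the Tox21 10K library in ME-180 cells. The readout is ATP-dependent luminescence after 5 h compound treatment. Data are normalised to DMSO and tetra n-octyl ammonium bromide controls.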

Experiment [8] is described as follows: qHTS assay to identify small molecule agonists of the AP-1 signaling pathway (AID 1159526; calls by dose curve; also: % is scaled to controls: 0 for no effect and ±100 for the full control effect).
Experiment [9] addresses Retinoic acid receptor RXR-alpha (Homo sapiens) (UniProt P19793). Kind of experiment: qHTS assay to identify small molecule agonists of the RXR signaling pathway (AID 1159527; calls by dose curve; also: nearly all actives have a fitted effect of over 35% in size; also: potency is read from the fitted curve at half-maximal effect). In a few lines:
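qHTS of the Tox21 10K library in GeneBLAzer RXR-alpha HEK 293T cells carrying a beta-lactamase reporter […]; 16 hr treatment, 9-cis retinoic acid as agonist control, FRET read-out.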

Experiment [10] can be described thus: qHTS assay to identify small molecule agonists of the RXR signaling pathway - cell viability counter screen (AID 1159529). The gist of the method:
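Cell viability is measured by CellTiter-Glo luminescence, 30 min at room temperature, in wells already read for beta-lactamase. Engineered HEK 293T cells (RXR-alpha-UAS-bla) are dosed 16 hr at 37 C. Tetraoctyl ammonium bromide serves as positive control.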

Experiment [11] in a line: qHTS assay to identify small molecule antagonists of the retinoid acid receptor (RAR) signaling pathway - cell viability counter screen (AID 1159551). Also: % is scaled to controls: 0 for no effect and ±100 for the full control effect; nearly all actives have a fitted effect of over 35% in size. The gist of the method: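 Viability of C3RL4 cells is quantified from ATP by luminescence after 6 h treatment at 37 C with compounds and 1 uM retinol.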
A short description of experiment [12]: qHTS assay to identify small molecule antagonists of the retinoic acid receptor (RAR) signaling pathway (AID 1159552). In a few lines:
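Quantitative HTS in C3RL4 RARE-luciferase reporter cells. Compounds were added with 1 uM (final) retinol; luminescence was read after 6 hr.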

The nature of experiment [13]: qHTS assay to identify small molecule agonists of the retinoic acid receptor (RAR) signaling pathway (AID 1159553). Also: % is scaled to controls: 0 for no effect and ±100 for the full control effect. In a few lines: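 Compounds dissolved in DMSO were pinned onto C3RL4 cells seeded the previous day, and plates were held 6 hr at 37 C. RARE-driven luciferase output was then read by luminescence.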

Chain of Retinoic acid receptor RXR-alpha (Homo sapiens) (P19793 whole entry, looked up): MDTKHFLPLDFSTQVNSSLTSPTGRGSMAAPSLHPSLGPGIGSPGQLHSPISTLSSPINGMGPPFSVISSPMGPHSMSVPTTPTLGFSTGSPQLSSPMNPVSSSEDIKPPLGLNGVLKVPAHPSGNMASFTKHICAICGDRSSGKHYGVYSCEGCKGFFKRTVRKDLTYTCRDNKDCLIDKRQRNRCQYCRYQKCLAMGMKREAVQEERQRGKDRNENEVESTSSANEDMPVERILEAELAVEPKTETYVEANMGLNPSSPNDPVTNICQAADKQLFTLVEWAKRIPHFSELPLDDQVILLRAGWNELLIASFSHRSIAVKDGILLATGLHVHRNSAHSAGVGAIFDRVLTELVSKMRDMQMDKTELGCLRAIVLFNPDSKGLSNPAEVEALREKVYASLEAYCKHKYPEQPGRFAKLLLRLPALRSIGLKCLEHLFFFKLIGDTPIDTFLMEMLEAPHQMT

On to `C[C@H]1CCCC(=O)CCC/C=C/c2cc(O)cc(O)c2C(=O)O1`, for which the Potency result in [1], in [5], in experiment [7], in [9], in [10] and in experiment [11] was “inactive” each time. Further, the result in experiment [2], in experiment [3] and in [8] was inactive. Further, the Potency was 47.2 µM (active) and inactive in [4]; 20.9 µM (active) and inactive in experiment [6].
For `COc1ccc(CN2CCNCC2)c(OC)c1OC`, the Potency entry in experiment [1], in experiment [4], in experiment [5], in [6], in experiment [7] and in experiment [9] was “inactive” in each case. Further, the Potency result in experiment [10], in experiment [11], in experiment [12] and in [13] was “inactive” throughout. In addition, the compound was called inactive in experiment [2], in experiment [3] and in experiment [8].
With `C=C(Cl)CSC(=S)N(CC)CC`, the Potency entry in experiment [1], in experiment [4], in [5], in experiment [6], in experiment [9] and in experiment [10] was “inactive” each time. Moreover, the Potency entry in experiment [11] and in experiment [12] was “inactive” throughout. Besides, the outcome in experiment [2], in experiment [3] and in experiment [8] was inactive.
As to `CCN1CCCC1CNC(=O)C(O)(c1ccccc1)c1ccccc1` (centres undefined), the Potency result in experiment [1], in [4], in experiment [5], in experiment [6], in experiment [7] and in experiment [10] was “inactive” each time. Besides, the Potency result in experiment [11], in [12] and in [13] was “inactive” in each case. Also, the result in experiment [2], in [3] and in experiment [8] was inactive.
Turning to `CCN(CCO)CCn1c(Cc2ccccc2)nc2c1c(=O)n(C)c(=O)n2C`, the Potency entry in experiment [1], in experiment [4], in experiment [5], in experiment [6], in experiment [7] and in experiment [9] was “inactive” throughout. The Potency entry in experiment [10], in experiment [11], in experiment [12] and in experiment [13] was “inactive” each time. Also, the compound was called inactive in experiment [2], in experiment [3] and in experiment [8].
For `CCCCCCC(=O)CCCCCC/C=C/C[C@@H](O)[C@H](O)[C@@](N)(CO)C(=O)O`, the Potency entry in experiment [1], in [4] and in [13] was “inactive” each time. Also, the call in [2] and in experiment [3] was inactive. Moreover, the activity, negative = cytotoxicity in experiment [5] is 4.11% [at 19 µM] (inactive). Further, the activity change, negative = inhibition in experiment [6] is -12.3% [at 19 µM] (inactive). Moreover, the viability change, negative = cytotoxic in experiment [7] was -3.45% [at 15.8 µM] (inactive). The results for the activation in experiment [8] and in experiment [9] were -2.3% [at 15.8 µM] (inactive) and 1.63% [at 15.8 µM] (inactive), respectively. The activity change, negative = cytotoxicity in [10] was 2.42% [at 15.8 µM] (inactive); in experiment [11], 2.99% [at 19 µM] (inactive). The activity, negative = inhibition in experiment [12] is 6.01% [at 19 µM] (inactive).
As for `O=[N+]([O-])CCO`, the result in experiment [2], in experiment [3] and in experiment [8] was inactive. Besides, the Potency result in experiment [4], in experiment [5], in [6], in [7], in [9] and in [10] was “inactive” in each case. In addition, the Potency result in experiment [11] and in experiment [13] was “inactive” throughout.
For `CC[C@H](O)C(C[C@H](C)N(C)C)(c1ccccc1)c1ccccc1`, the Potency result in experiment [1], in experiment [4], in [5], in experiment [6], in [7] and in [9] was “inactive” each time. For the same compound, the Potency entry in experiment [10], in [11] and in experiment [12] was “inactive” each time. The compound was classed as inactive in [2] and in experiment [8].
On to `C[C@H](CN1CCOCC1)C(C(=O)N1CCCC1)(c1ccccc1)c1ccccc1`, for which the Potency entry in experiment [1], in experiment [4], in [5], in [6], in [7] and in experiment [9] was “inactive” each time. For the same compound, the Potency result in experiment [10], in [11] and in experiment [13] was “inactive” in each case. For the same compound, the call in experiment [2], in experiment [3] and in experiment [8] was inactive.
Take `CC(=O)CN(CC(C)=O)N=O`: the Potency entry in experiment [1], in experiment [4], in experiment [5], in experiment [6], in experiment [7] and in [9] was “inactive” in each case. Moreover, the Potency entry in [10], in [11], in experiment [12] and in experiment [13] was “inactive” each time. Besides, the outcome in experiment [2], in experiment [3] and in experiment [8] was inactive.
In the case of `CCCCCCC1CCOC1=O` (centres undefined), the Potency result in [1], in [4], in experiment [5], in experiment [6], in [7] and in experiment [9] was “inactive” each time. Moreover, the Potency result in [10], in [11], in experiment [12] and in experiment [13] was “inactive” each time. The compound was called inactive in experiment [2], in experiment [3] and in experiment [8].
Take `ClCOCCl`: the Potency result in experiment [1], in [4], in [5], in experiment [6], in [7] and in experiment [9] was “inactive” throughout. For the same compound, the Potency result in experiment [10], in experiment [11], in [12] and in [13] was “inactive” each time. Also, the outcome in [2] and in [8] was inactive.
In the case of `C[N+]1(C)CCCCC1`, the compound was called inactive in experiment [2], in [3] and in [8]. For the same compound, the Potency entry in experiment [4], in experiment [5], in experiment [6], in [7], in experiment [10] and in [11] was “inactive” throughout. For the same compound, the Potency result in experiment [13] was “inactive”. Further, the Potency in experiment [9] was 6.09 µM (active).
As to `CN(C)CCN(C)C`, the call in experiment [2], in [3] and in experiment [8] was inactive. Besides, the Potency result in experiment [4], in experiment [6], in [7], in experiment [9], in [10] and in experiment [11] was “inactive” throughout. Besides, the Potency entry in [12] and in [13] was “inactive” throughout.
With `CCCOC(=O)c1cncn1C(C)c1ccccc1` (centres undefined), the Potency result in [1], in experiment [4], in experiment [5], in experiment [6], in experiment [7] and in [9] was “inactive” throughout. Moreover, the Potency result in experiment [10], in [11], in experiment [12] and in [13] was “inactive” throughout. Further, the compound was classed as inactive in [2] and in experiment [8].
On to `CCOC(=O)C(Cl)Cc1cc(-n2nc(C)n(C(F)F)c2=O)c(F)cc1Cl` (centres undefined), for which the Potency entry in [1], in [4], in experiment [5], in experiment [6], in experiment [9] and in experiment [10] was “inactive” each time. Moreover, the Potency entry in [11] and in [13] was “inactive” in each case. The compound was called inactive in experiment [2], in experiment [3] and in [8].
Turning to `BrCc1ccc(Br)cc1`, the Potency entry in experiment [1], in experiment [4], in experiment [5], in experiment [6], in experiment [7] and in experiment [9] was “inactive” throughout. Further, the Potency result in [10], in experiment [11], in experiment [12] and in experiment [13] was “inactive” throughout. Also, the call in [2], in experiment [3] and in [8] was inactive.
Take `O=C/C=C/c1ccco1`: the Potency entry in experiment [1], in [4], in experiment [5], in [6], in experiment [7] and in experiment [10] was “inactive” in each case. Besides, the Potency entry in experiment [11], in experiment [12] and in experiment [13] was “inactive” in each case. Further, the call in experiment [2], in experiment [3] and in experiment [8] was inactive.
`C[C@H](N)C(=O)c1ccccc1`: the Potency result in experiment [1], in experiment [4], in [6], in experiment [7], in [9] and in [10] was “inactive” throughout. Also, the Potency result in experiment [11], in experiment [12] and in experiment [13] was “inactive” each time. Moreover, the compound was classed as inactive in experiment [2], in [3] and in [8].
With `ClC(Cl)(Cl)Cl`, the Potency entry in [1], in experiment [4], in experiment [5], in [6], in experiment [7] and in experiment [9] was “inactive” each time. For the same compound, the Potency result in experiment [10], in [11] and in [12] was “inactive” each time. Besides, the compound was called inactive in [2] and in experiment [8].
`BrCCc1ccccc1`: the Potency result in experiment [1], in experiment [4], in experiment [5], in experiment [6], in experiment [9] and in experiment [10] was “inactive” in each case. The Potency entry in experiment [11], in experiment [12] and in experiment [13] was “inactive” each time. Moreover, the compound was called inactive in experiment [2] and in experiment [8].
